According to PubChem BioAssay:
Results filed as inconclusive are left out. Calls of active or inactive are those of the source. Rule as the data show it, unless noted: active = inhibition above about 30%; inactive = the rest.

How the values were obtained:
[1] = Her2 expression decrease, cell viability multiplex – SKBR3 breast tumor cells, AlphaScreen, ATP viability, primary screen (AID 461;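 active = Her2 level under about 52% in both replicate screens, with viability over 70% of control, limit read from the data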;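 as to Her2 level: lower value means less Her2 protein in the cells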;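 as to viability: percent of carrier control wells set as 100% viability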); details: SKBR3 Her2 protein level, 18-24 h, measured here: SKBR3 viability, ATP luminescence, at 10 µM
[2] = biological target: Receptor tyrosine-protein kinase erbB-2 (Homo sapiens) (UniProt P04626); experiment: as above; details: 18-24 h, at 10 µM, stronger effect = lower value
[3] = reduced viability of SK-BR-3 breast cancer cells – cell-based, 24 h, human, pilot screen (AID 572;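 active = viability at or below 10% of carrier control in both of two separate runs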;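 also: compound exposure lasted between 18 and 24 h rather than exactly 24 h; 100% = carrier-treated control wells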); details: SK-BR-3 viability, CellTiter-Glo luminescence, at 10 µM, stronger effect = lower value
[4] = HUVEC growth inhibition – cell-based, human, primary screen (AID 575;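 active = viability at or below 30% in both replicate assays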;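 also: 100% = median of untreated cell wells with 0.1% DMSO on each plate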); details: HUVEC proliferation, CellTiter-Glo luminescence, 72 h; at 10 µM; stronger effect = lower value
[5] = H69AR cell proliferation blockers – human, duplicate replicates, primary screen (AID 580;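 active = viability at or under a set limit in both replicates, limit being median viability minus 3 SD, cut at about 48% in these data, passing the limit was not always enough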;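 also: 100% = mean luminescence of untreated wells and 0% = no signal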); details: H69AR lung tumor cells viability, ATP luminescence, 72 h; at 10 µM; stronger effect = lower value
[6] = MRP1 drug-resistance reversers in H69AR cells – cell-based, doxorubicin co-treatment, pilot screen (AID 601;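 active = viability loss from added drug above about 55%, and viability with drug at most 40%, in both replicates, limit read from the data, passing the limit was not always enough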); details: CellTiter-Glo, 72 h, at 10 µM; for differential viability (reversal): stronger effect = higher value
[7] = yeast transport mutant growth inhibition pilot in 384-well plates, post-Golgi transport modulator project (AID 636; in the data active = inhibition above about 31%); details: absorbance 615 nm, about 18 h, stronger effect = higher value
[8] = growth suppression of yeast trafficking mutant, preliminary HTS, modulators of trafficking downstream of Golgi apparatus project, 1536-format plate, OD 615 nm (AID 637); details: yeast transport mutant growth, absorbance 615 nm, 18 h; stronger effect = higher value
[9] = S. cerevisiae growth inhibition in permissive medium (OD615), pilot counter-assay for S. cerevisiae lifespan shortening project, permissive growth control (AID 705;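 active = growth inhibition above 25% in both replicates, a cutoff set 3 SD above the mean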); details: OD615, 24 h, at 10 µM, stronger effect = higher value
[10] = S. cerevisiae growth inhibition in restrictive medium, OD615, pilot screen, restrictive growth control, yeast lifespan reduction project (AID 706;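 active = growth inhibition above a set limit, 3 SD over mean compound inhibition, in both replicates, cut at about 43% in these data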;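 also: modified DeaD lifespan yeast strain shifted to restrictive glucose medium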); details: OD615, 48 h, at 10 µM, stronger effect = higher value
[11] = doxorubicin toxicity protection in MRP-1 cells – H69AR cells, CellTiter-Glo, duplicate, MRP-1 activator project, pilot screen (AID 807;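 active = viability increase at or above a cutoff of the median across tested compounds plus 3 SD, cut at about 8.5% in these data, passing the limit was not always enough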;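 also: compound pretreatment 18-22 h then 72 h combined with doxorubicin; 0% = doxorubicin alone and 100% = vehicle without doxorubicin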); details: H69AR viability with doxorubicin, CellTiter-Glo luminescence; at 10 µM; stronger effect = higher value
[12] = viability of HCT116 without oncogenic beta-catenin – human colon tumor cells, pilot screen (AID 823;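 active = cell viability at or below a set limit in both duplicate runs, the limit being the all-compound median minus 4 SD, cut at about 23% in these data, passing the limit was not always enough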;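 also: 0% = wells killed by 20 µM Hyamine and 100% = untreated DMSO cell wells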); details: HCT116 beta-catenin knockout viability, CellTiter-Glo, 60 h; at 10 µM; stronger effect = lower value
[13] = viability of PTEN-null HCT116 cells – cell-based, HCT116 clonal line, CellTiter-Glo, pilot screen (AID 824;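 active = viability at or below 27.92% in each of two runs, the all-compound median minus 4 SD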;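 also: 0% = 20 µM Hyamine control and 100% = vehicle cell control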); details: HCT116 PTEN-deleted viability, 60 h, at 10 µM, stronger effect = lower value
[14] = RAM pathway blockade in budding yeast – dse1pr::URA3 reporter, 5-FOA selection, pilot screen (AID 869;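 active = inhibition over a set limit, the all-compound mean plus 3 SD, in both replicate runs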;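 also: 0% = DMSO wells with no growth and 100% = 10 µM 1-NA-PP1 with full growth; RAM network block rescues cells from 5-FOA so hits raise OD615 growth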); details: S. cerevisiae dse1pr::URA3 5-FOA growth, OD615, 2 d; at 10 µM; stronger effect = higher value; strain carries analog-sensitive mutant Cbk1 kinase
[15] = H69AR cells + 2 uM doxorubicin, measured here: viability with 2 uM doxorubicin, stronger effect = lower value
[16] = H69AR cells, compound alone cytotoxicity

Sequence of Receptor tyrosine-protein kinase erbB-2 (Homo sapiens) (P04626 whole entry, looked up): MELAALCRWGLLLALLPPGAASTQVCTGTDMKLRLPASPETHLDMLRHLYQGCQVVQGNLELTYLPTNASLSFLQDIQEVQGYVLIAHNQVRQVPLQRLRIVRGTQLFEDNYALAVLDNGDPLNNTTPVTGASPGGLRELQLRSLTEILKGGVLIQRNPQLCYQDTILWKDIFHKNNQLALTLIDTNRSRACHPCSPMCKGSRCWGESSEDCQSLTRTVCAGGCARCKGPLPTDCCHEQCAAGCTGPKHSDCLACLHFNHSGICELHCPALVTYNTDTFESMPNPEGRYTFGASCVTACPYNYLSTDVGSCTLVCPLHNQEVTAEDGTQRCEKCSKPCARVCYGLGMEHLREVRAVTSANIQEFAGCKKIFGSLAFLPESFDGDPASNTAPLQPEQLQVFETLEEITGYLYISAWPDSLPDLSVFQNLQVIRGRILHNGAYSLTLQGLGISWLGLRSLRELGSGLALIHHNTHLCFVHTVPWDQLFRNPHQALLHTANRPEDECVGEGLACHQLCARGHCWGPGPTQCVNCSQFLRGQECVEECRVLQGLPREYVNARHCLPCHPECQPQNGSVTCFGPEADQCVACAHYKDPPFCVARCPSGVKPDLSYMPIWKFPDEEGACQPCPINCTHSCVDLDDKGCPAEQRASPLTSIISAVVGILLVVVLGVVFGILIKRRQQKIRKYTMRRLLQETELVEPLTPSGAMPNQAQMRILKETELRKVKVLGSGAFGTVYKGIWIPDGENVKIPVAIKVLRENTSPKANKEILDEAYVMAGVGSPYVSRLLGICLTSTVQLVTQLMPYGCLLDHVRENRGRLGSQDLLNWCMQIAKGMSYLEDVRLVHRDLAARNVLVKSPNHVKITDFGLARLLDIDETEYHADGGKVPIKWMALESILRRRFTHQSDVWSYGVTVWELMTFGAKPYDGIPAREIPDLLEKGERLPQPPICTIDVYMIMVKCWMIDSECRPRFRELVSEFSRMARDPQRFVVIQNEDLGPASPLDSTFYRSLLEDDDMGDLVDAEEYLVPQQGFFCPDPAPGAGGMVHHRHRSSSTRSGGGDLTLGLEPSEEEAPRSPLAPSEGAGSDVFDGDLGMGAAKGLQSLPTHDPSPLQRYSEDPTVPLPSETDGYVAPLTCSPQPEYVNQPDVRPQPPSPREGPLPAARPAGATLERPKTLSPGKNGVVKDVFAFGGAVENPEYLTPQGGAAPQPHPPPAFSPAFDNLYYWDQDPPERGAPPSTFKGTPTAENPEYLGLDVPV

Row | Structure (SMILES) | viability [1] [%] | Her2 level [2] | viability [3] | viability [4] | viability [5] | differential viability (reversal) ([6]; H69AR cells + 2 uM doxorubicin) | viability [6, 15] [%] | viability [6, 16] [%] | inhibition [7] | inhibition [8] | growth inhibition [9] | growth inhibition [10] | viability increase [11] | viability [12] | viability [13] | inhibition [14]
1 | COc1ccccc1N1CCN(S(=O)(=O)CC23CCC(CC2=O)C3(C)C)CC1 (stereo unspecified) | 102 | 94% (inactive) | 102% (inactive) | 76.9% (inactive) | 84.5% (inactive) | 0.875% (inactive) | 83.6 | 84.5 | -0.52% (inactive) | -3.67% (inactive) |  |  |  |  |  | 
2 | CC(=O)CCc1ccc(OCCCCn2cncn2)cc1 | 113 | 105% (inactive) | 113% (inactive) | 98.2% (inactive) | 92.9% (inactive) | 3.28% (inactive) | 89.6 | 92.9 | -4.94% (inactive) | 1.59% (inactive) |  |  |  |  |  | 
3 | O=C(Nc1ccc(S(=O)(=O)N2CCc3ccccc32)cc1)c1ccc2c(c1)OCO2 | 77 | 75.5% (inactive) | 77% (inactive) | 76.7% (inactive) | 103% (inactive) | 2.24% (inactive) | 100 | 103 | 3.51% (inactive) | -8.73% (inactive) |  |  |  |  |  | 
4 | O=C1NCCCc2c1no[n+]2[O-] | 100 | 103% (inactive) | 100% (inactive) | 84.1% (inactive) | 104% (inactive) | 4.5% (inactive) | 99.2 | 104 | -0.13% (inactive) | -3.71% (inactive) |  |  |  |  |  | 
5 | Cc1nc2sc(C(c3cccc(F)c3)N3CCC(C)CC3)c(O)n2n1 (stereo unspecified) | 88 | 77% (inactive) | 88% (inactive) | 101% (inactive) | 96.3% (inactive) | 9.65% (inactive) | 86.7 | 96.3 | -6.71% (inactive) | 1.75% (inactive) |  |  |  |  |  | 
6 | COc1ccccc1C(=O)Nc1ccc(N2CCN(Cc3ccccc3)CC2)cc1 | 81.5 | 75.5% (inactive) | 81.5% (inactive) | 66.8% (inactive) | 89.6% (inactive) | 2.1% (inactive) | 87.5 | 89.6 | -5.2% (inactive) | 1.97% (inactive) |  |  |  |  |  | 
7 | O=C(OCCCN1C(=O)c2ccccc2C1=O)c1ccco1 | 102 | 105% (inactive) | 102% (inactive) | 96% (inactive) | 95.2% (inactive) | 1.29% (inactive) | 93.9 | 95.2 | 0.79% (inactive) | -0.16% (inactive) |  |  |  |  |  | 
8 | CC(C)CCNC(=O)NC(=O)CSc1nnc(-c2ccccc2F)n1N | 94 | 108% (inactive) | 94% (inactive) | 99.9% (inactive) | 98.1% (inactive) | 6.23% (inactive) | 91.9 | 98.1 | 8.03% (inactive) | 14.8% (inactive) |  |  |  |  |  | 
9 | CCOC(=O)c1[nH]c(C)c(C(=O)Nc2ccccc2C)c1C | 79.5 | 85% (inactive) | 79.5% (inactive) | 60.8% (inactive) | 19.3% (active) | -46.6% (inactive) | 65.9 | 19.3 | -0.9% (inactive) | 3.67% (inactive) |  |  |  |  |  | 
10 | CN1C(=O)C(O)(CC(=O)c2ccc3c(c2)OCO3)c2ccccc21 (stereo unspecified) | 99.5 | 90.5% (inactive) | 99.5% (inactive) | 84.7% (inactive) | 82.5% (inactive) | 9.22% (inactive) | 73.3 | 82.5 | 0.52% (inactive) | -0.83% (inactive) |  |  |  |  |  | 
11 | O=C(CSc1nnc(SCc2ccc(Cl)cc2)s1)N1CCN(C(=O)c2ccco2)CC1 | 80.5 | 93% (inactive) | 80.5% (inactive) | 70.3% (inactive) | 100% (inactive) | 10.9% (inactive) | 89.2 | 100 | -8.36% (inactive) | -5.56% (inactive) |  |  |  |  |  | 
12 | Cc1nc(-c2cccc(-c3noc(C)n3)c2)no1 | 87.5 | 99% (inactive) | 87.5% (inactive) | 86.1% (inactive) | 102% (inactive) | 5.99% (inactive) | 95.8 | 102 | -5.54% (inactive) | -1.48% (inactive) |  |  |  |  |  | 
13 | COc1cccc(N(C(=O)c2ccco2)C(C(=O)NC2CCCC2)c2ccc(N(C)C)cc2)c1 (stereo unspecified) | 98 | 92.5% (inactive) | 98% (inactive) | 97.5% (inactive) | 91.8% (inactive) | 14.6% (inactive) | 77.2 | 91.8 | -5.45% (inactive) | -2.13% (inactive) |  |  |  |  |  | 
14 | COc1ccc(N2C(=O)CC(N3CCCC4CCCCC43)C2=O)cc1 (stereo unspecified) | 102 | 125% (inactive) | 102% (inactive) | 109% (inactive) | 90.8% (inactive) | 9.28% (inactive) | 81.5 | 90.8 | -4.03% (inactive) | -6.83% (inactive) | -3.32% (inactive) | 3.25% (inactive) | -0.71% (inactive) | 98.3% (inactive) | 101% (inactive) | 0.71% (inactive)
15 | CC(C)CCNC(=O)NC(=O)CSc1nnc(-c2ccccc2Br)o1 | 95 | 95.5% (inactive) | 95% (inactive) | 85.8% (inactive) | 104% (inactive) | 2.91% (inactive) | 101 | 104 | -4.74% (inactive) | 0% (inactive) |  |  |  |  |  | 
